An excerpt weighted towards active compounds, which were near 12% of everything screened.
HP1b chromo inh: blocks HP1-beta chromodomain binding to methylated histone tails; 0.56% of 390,000 active; Potency, µM (titrated, usually from 114 µM), actives largely listed as inhibitors; AlphaScreen HP1-beta / biotin-H3K9me3 peptide binding; note: nearly all actives have a fitted effect of over 70% in size
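AlphaScreen: HP1-beta (50 nM) preformed 30 min with biotin-H3(1-18)K9me3 peptide (50 nM) in PBS pH 7.4, 0.01% Tween-20. Compound added for 30 min at RT, then streptavidin donor/nickel chelate acceptor beads (10 ug/mL) for 30 min.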
Sfp inh: Sfp phosphopantetheinyl transferase inhibition. Q9F4F7. Biochemical Sfp PPTase activity, qHTS. Potency, µM, usual class: inhibitors. 3.5% of 310,000 active;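 note: the enzyme is Sfp with the accession as filed and its product quenches rhodamine fluorescence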
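Fluorescence-quenching assay: 15 nM Sfp-PPTase preincubated 15 min at room temperature with compound, then 5 uM rhodamine-CoA and 12.5 uM BHQ-2-labelled YbbR peptide added. Fluorescence (ex 525/em 598 nm) read at start and after 30 min; difference gives rate.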
BAZ2B inh: BAZ2B (human) inhibition. AlphaScreen BAZ2B-H3K14Ac peptide displacement. Potency, µM (highest dose often 114 µM), actives largely listed as inhibitors. 4.4% of 360,000 active. AID 504333; note: nearly all actives have a fitted effect of over 60% in size
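Inhibition is scored as reduced AlphaScreen emission. The BAZ2B/b-H3(5-23)K14Ac complex (50 nM each) in PBS pH 7.4, 0.01% Tween-20 meets compound (up to 110 uM) for 30 min at RT before bead addition.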
JMJD2A Tudor inh: JMJD2A Tudor domain (human) inhibition; O75164; AlphaScreen JMJD2A-Tudor / H3K4me3 peptide binding; Potency, µM (top dose mostly 114 µM), usual class: inhibitors; 4.4% of 390,000 active; note: nearly all actives have a fitted effect of over 50% in size
TDP1 inh: blocks human tyrosyl-DNA phosphodiesterase 1; recombinant TDP1, AlphaScreen DNA substrate cleavage; 0.28% of 350,000 active; Potency, µM (highest dose often 130 µM), usual class: inhibitors; Q9NUW8; note: nearly all actives have a fitted effect of over 40% in size
Target sequence (Q9NUW8 whole entry, looked up): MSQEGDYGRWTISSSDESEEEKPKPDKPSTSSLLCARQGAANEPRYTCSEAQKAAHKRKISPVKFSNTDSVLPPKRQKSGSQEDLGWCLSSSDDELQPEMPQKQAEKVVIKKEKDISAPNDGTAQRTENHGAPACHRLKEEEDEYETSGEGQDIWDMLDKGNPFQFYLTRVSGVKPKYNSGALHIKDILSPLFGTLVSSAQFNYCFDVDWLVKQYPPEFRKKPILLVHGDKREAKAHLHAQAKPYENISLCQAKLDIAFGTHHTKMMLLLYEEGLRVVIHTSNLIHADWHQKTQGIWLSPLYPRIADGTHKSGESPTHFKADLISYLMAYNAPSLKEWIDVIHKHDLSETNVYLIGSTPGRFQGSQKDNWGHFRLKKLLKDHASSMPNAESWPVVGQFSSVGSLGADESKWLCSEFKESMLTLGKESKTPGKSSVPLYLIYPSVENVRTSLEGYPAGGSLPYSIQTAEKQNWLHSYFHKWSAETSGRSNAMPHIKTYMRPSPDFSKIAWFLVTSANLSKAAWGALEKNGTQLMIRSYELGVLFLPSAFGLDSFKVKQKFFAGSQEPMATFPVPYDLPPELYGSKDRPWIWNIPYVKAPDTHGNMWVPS
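Compounds were preincubated with Tdp1 (1 nM final) for 15 min at room temperature before substrate (15 nM final) started a 5 min reaction; beads (10 ug/ml final) were then added for 10 min before AlphaScreen detection.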
G9a inh: blocks human histone lysine methyltransferase G9a; Q96KQ7; G9a H3K9 monomethylation, AlphaScreen, 2 h; Potency, µM (doses to about 102 µM), actives largely listed as inhibitors; 8.8% of 350,000 active; note: nearly all actives have a fitted effect of over 75% in size
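G9a (20 nM) was preincubated 15 min with compound, then reacted 2 h at room temperature with 500 nM biotin-H3K9 peptide and 20 µM SAM. Monomethyl-H3K9 detected by AlphaScreen using anti-H3K9me1 antibody.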
Hits are given with their value; n = inactive; u = inconclusive; x = not tested or not shown; [ ] = another dose, or the depositor's remark. Calls come from the whole dose curve; as a rule, active = well fitted curve in the direction sought with a large enough effect; inconclusive = small, poorly fitted or top-dose-only effect, or another doubt; inactive = no such curve, though single readings can be large; an effect the other way counts as inactive or inconclusive.

SMILES	HP1b chromo inh	Sfp inh	BAZ2B inh	JMJD2A Tudor inh	TDP1 inh	G9a inh
Cc1c(C(=O)c2ccc(F)cc2)c2ccccn2c1CCc1ccccn1	n	n	n	n	n	45µM
CC(Nc1ccc(N2CCOCC2)cc1)C(=O)N1c2ccccc2CC1C (stereo not drawn)	n	10µM	35.5µM	u	n	x
CCN1CCN(C(=O)Cn2ncc3c4ccccc4n(Cc4ccccc4)c3c2=O)CC1	n	x	n	n	n	n
CC1CCC(NS(=O)(=O)c2ccc(Cl)nc2)CC1 (stereo not drawn)	n	x	n	n	n	50.1µM
CCCCC(NC(=O)Cc1c(C)c2cc3c(C)c(C)oc3c(C)c2oc1=O)C(=O)O (stereo not drawn)	n	n	n	n	x	n
CCOC(=O)c1c(NC(=O)c2ccco2)sc2c1CCCC2	n	n	x	u	n	n
C1=C(CCNc2ncnc3c2[nH]c2ccccc23)CCCC1	n	56µM	u	n	n	56µM
NC(=S)Nc1nc2ccccc2[nH]c1=O	x	u	u	x	u	7.9µM
COc1ccc(-c2csc(Nc3ccc(S(=O)(=O)Nc4cc(C)on4)cc3)n2)cc1	n	n	u	u	n	44.7µM
Cc1cccc(OCC(=O)N(Cc2ccc(N(C)C)cc2)Cc2ccco2)c1C	u	x	10µM	22µM	n	14µM
O=C(O)COc1ccc(/C=C/C(=O)c2ccc3ccccc3c2)cc1	n	n	n	n	n[0.0935 µM]	n
CCCCc1ccc(C2C3=C(CC(C)(C)CC3=O)NC3=C2C(=O)c2ccccc23)cc1 (stereo not drawn)	u	n	u	u	n	u
CC(C)Oc1ccc(S(=O)(=O)N2CCOCC2)cc1NC(=O)CN1C(=O)c2ccccc2C1=O	n	x	x	n	x	x
C#CCSC1=C(C#N)C(c2cccs2)C(C(=O)OCC)=C(C)N1 (stereo not drawn)	n	28µM	n	n	n	n[12.7 µM]
COc1cccc(/C=N/Nc2ccccc2C(=O)O)c1O	n	n	n	n	x	u
O=S(=O)(c1ccccc1)c1nc(-c2cccs2)oc1SCc1ccccc1F	n	x	n	n	n	u
Cc1ccc(S(=O)(=O)NC(=O)Nc2ncc3c(n2)CC(c2ccco2)CC3=O)cc1 (stereo not drawn)	n	n	n	n	n	18µM
Cc1ccccc1-n1c(C)nnc1SC(C)C(=O)NCC1CCCO1 (stereo not drawn)	n	x	n	n	n	n[12.7 µM]
CCc1ccc2c(c1)NC(c1ccc(OC)cc1)=NC(c1ccncc1)=N2	u	x	u	50µM	n	n
CCOC(=O)/C=C/C(=O)Nc1cccc([N+](=O)[O-])c1	u	2.82µM	u	u	n	u
COc1ccc(Cc2nnc(NS(=O)(=O)c3ccccc3)s2)cc1	n	n	n	n	n	n
CCS(=O)(=O)c1ccc(N)cc1	n	n	n	n	n	4µM
S=c1[nH]nc(-c2cc(-c3ccco3)[nH]n2)n1-c1cccc2ccccc12	u	10µM	39.8µM	89.1µM	n	3.98µM
CCN(CC)c1ccc(NC(=O)CCNS(=O)(=O)c2ccc3c(c2)CCC(=O)N3)c(C)c1	u	n	35µM	u	n	40µM
COc1ccc(-c2noc(CSc3nc4ccccc4[nH]3)n2)cc1OC	n	x	n	n	n	n
SMILES	HP1b chromo inh	Sfp inh	BAZ2B inh	JMJD2A Tudor inh	TDP1 inh	G9a inh
C#CCOCCOCCOCCNc1nc(N2CCN(C(=O)CCCCCCCCCCNC(=O)Cn3cc(CCCCCN)nn3)CC2)nc(N2CCN(C(=O)CCCCCCCCCCNC(=O)[C@@H](CCSC)n3cc(CCO)nn3)CC2)n1	u	x	u	79.4µM	n	n[2.33 µM]
CCOC(=O)C1CCN(S(=O)(=O)c2cccc3nonc23)CC1	n	n	n	n	n	n[12.7 µM]
O=C(CN1CCN(Cc2ccccc2Cl)CC1)N/N=C/c1ccccn1	n	n	n	n	n	50µM
C=CCn1c(C)cc(C(=O)CN2C(=O)NC3(CCCc4ccccc43)C2=O)c1C (stereo not drawn)	u	n	u	u	n	45µM
CC(C)OC(=O)C(C(=O)C(F)(F)F)c1cc(NS(=O)(=O)c2ccc3c4c(cccc24)C(=O)N3)ccc1O (stereo not drawn)	n	x	n	n	x	u
COc1ccc(NC2CC(=O)N(c3ccc(C(=O)O)cc3)C2=O)cc1 (stereo not drawn)	n	n	n	n	n	50µM
Cc1ccc(OCC(=O)N(Cc2ccc(C)o2)C2CCS(=O)(=O)C2)cc1 (stereo not drawn)	n	n	n	u	n	n
CN(Cc1ccccc1)C(=O)COC(=O)C12CC3CC(CC(Br)(C3)C1)C2	n	x	x	n	n	x
Cc1ccc(N=Cc2nc(-c3ccco3)oc2O)cc1	n	n	x	u	n	n

High-throughput results: PubChem BioAssay, National Center for Advancing Translational Sciences (NCATS)
